IDE inh: cellular human IDE inhibition; HEK cells, FAbetaB cleavage, fluorescence polarization; inhibition, % at 5.59 µM; 320,000 compounds, 0.41% hits; AID 434962;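 active means percent inhibition above the average of all tested compounds plus 3 SD, set per screening campaign, cut at about 16% in these data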;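 further: IDE supplied by intact live HEK cells; FP after avidin binding of uncleaved biotin substrate so inhibition keeps polarization high; 0% = DMSO wells and 100% = 60 µM reference IDE inhibitor Ii1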
M18AAP inhibitor: PfM18AAP enzyme inhibition; 290,000 compounds, 1.2% hits; recombinant PfM18AAP, H-Glu-NHMec fluorogenic cleavage; inhibition, % at 7.35 µM; AID 1822;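 active means inhibition above the campaign mean inhibition over all tested compounds plus 3 SD, cut at about 28% in these data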;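 further: 0% = plate median of test compound wells and 100% = 2 mM ZnCl2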
PolyA inh: inhibitors of polyadenylation in S. cerevisiae; S. cerevisiae SKY197-pL101 polyadenylation reporter, beta-gal luminescence; efflux-impaired pdr1/pdr3 knockout yeast; score 100 = 6 SD above DMSO; activity score, % at 12 µM; 300,000 compounds, 0.02% hits;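 active means lowest replicate activity score at least 50, where 100 means six control SD above control mean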;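 further: yeast exposed to compound for 9 h at 30 °C; higher score means more reporter readthrough which indicates perturbed polyadenylation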
IDE cell activ: activators of human insulin-degrading enzyme in cells. activation, % at 5.96 µM. HEK cells, FAbeta-B cleavage, fluorescence polarization; 0% vehicle, 100% cell-free pure enzyme wells. 340,000 compounds, 0.073% hits;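 active means activation above the mean of all tested compounds plus 3 SD, set per screening campaign, cut at about 17% in these data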
CaV13 FRET inh: Primary screen for inhibitors of IQ motif and Ca2+-dependent inactivation inhibitor domain binding in CACNA1D, Förster resonance energy transfer in living cells, …; HEK cells, CFP/YFP FRET ICDI-IQ, plate reader, 10 min; percent FRET-ratio fall versus neutral wells; inhibition, % at 12.3 µM; 340,000 compounds, 0.098% hits; AID 743397;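 active means mean replicate inhibition of at least 30% and at least 1% of replicates passing that level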;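 further: 0% = median of the neutral control wells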
ALR inh: inhibitors of human sulfhydryl oxidase ALR. P55789. purified ALR, DTT oxidation, H2O2 HRP-luminol luminescence. inhibition, % (concentration not given with the values). 290,000 compounds, 3.8% hits. AID 485317;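 active means mean replicate inhibition above about 79%, with every replicate also reaching it, limit read from the data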
Target sequence (P55789 whole entry, looked up): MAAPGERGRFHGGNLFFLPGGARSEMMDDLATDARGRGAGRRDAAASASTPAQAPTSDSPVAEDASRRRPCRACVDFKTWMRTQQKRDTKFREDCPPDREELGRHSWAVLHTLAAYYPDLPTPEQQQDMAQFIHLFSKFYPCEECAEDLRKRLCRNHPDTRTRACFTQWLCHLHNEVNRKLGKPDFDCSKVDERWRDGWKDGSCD
Active calls of the source: *; u = inconclusive; x = no result given. The list is not random: actives were taken first. Their share in the collection is about 4.1%.

SMILES | IDE inh | M18AAP inhibitor | PolyA inh | IDE cell activ | CaV13 FRET inh | ALR inh
COc1ccc(N2CCN(CCNC(=O)Nc3ccc([N+](=O)[O-])cc3OC)CC2)cc1 | x | 4.7 | 1.1 | -2.9 | -4.1 | 88.8*
Nc1ccn([C@@H]2O[C@H](C(=O)N3CCN(C(=O)N4CCCCC4)CC3)[C@@H](O)[C@H]2O)c(=O)n1 | x | x | x | x | -5.5 | x
CC(/C=N/n1c(-c2ccccn2)n[nH]c1=S)=C\c1ccccc1 | -1.5 | -1.6 | 20.8 | x | -19.9 | 95.7*
Oc1ccc(-c2cnc3ccccc3n2)cc1 | 4.1 | x | -25.4 | 4.3 | -4.4 | 98.5*
CC(C)(C)NC(=O)CN(C(=O)C(=O)Nc1ccc2c(c1)OCCO2)C(C)(C)C | -6.3 | 0.9 | 3.6 | 6.5 | 0.5 | -7.8
Cc1ccc(S[C@@H](CCN2CC[C@H](O)CCC2=O)c2ccccc2)cc1 | 11.0 | -0.6 | -5.7 | -18.1 | 33.2* | 27.5
O=C(N=C1SC2CS(=O)(=O)CC2N1c1cccc(Cl)c1Cl)C1CC1 (stereo unspecified) | 2.2 | 0.9 | -3.1 | 2.5 | -4.9 | -1.8
COC(=O)c1cc2c(n1S(=O)(=O)c1ccc(C)cc1)C(=O)C(=O)c1[nH]cc(C(=O)OCc3ccccc3)c1-2 | x | x | x | -0.1 | x | x
Cc1cc(NC(=O)c2ccccc2)sc1C | -2.9 | 9.8 | -8.5 | 4.2 | -2.3 | -0.3
CCOC(=O)c1ccc(NC(=O)c2c(NC(=O)CCC(=O)O)sc3c2CCCCC3)cc1 | 2.4 | 26.2 | 1.2 | x | -6.6 | -5.0
COc1ccc(NC(=O)CSc2nc(NS(=O)(=O)c3ccccc3)cc(=O)[nH]2)cc1 | -3.3 | -4.1 | 9.7 | 9.5 | -5.6 | 99.7*
CCN(CCCNC(=O)CN(C)S(=O)(=O)c1cccc2nsnc12)c1cccc(C)c1 | 7.0 | 8.0 | 15.4 | -6.5 | -4.7 | 98.7*
CC1(C)Cc2nc3oc4c(=S)nc[nH]c4c3cc2CO1 | 1.3 | -9.6 | 1.0 | -3.1 | -5.5 | 96.3*
CSCC[C@H](NC(=O)N1CCn2c1nc1ccccc12)C(=O)NCc1ccco1 | 4.0 | 4.0 | 10.9 | 1.8 | -15.4 | 96.2*
CCc1ccc(-c2nc(CS(=O)CC(=O)NCCCN3CCOCC3)c(C)o2)cc1 (stereo unspecified) | 7.5 | -2.2 | 7.1 | 2.5 | -7.3 | 99.5*
COCC(C)n1c(C)cc(C(=O)CSc2ccc(NC(C)=O)cc2)c1C (stereo unspecified) | -0.6 | 23.9 | 4.4 | -1.6 | 0.9 | 98.5*
O=C1CC(=Nc2ccc([N+](=O)[O-])cc2)NN1c1c(Cl)cc(Cl)cc1Cl | x | x | x | x | -13.8 | x
CN1CCN(C2=C(Cl)C(=O)c3ccccc3C2=O)CC1 | x | x | x | 0.5 | -7.2 | x
NNC(=O)c1cccc(COc2ccc(Br)cc2)c1 | 5.2 | -9.2 | -12.3 | -4.7 | -5.1 | 96.7*
O=c1[nH]c2ccc(NC(=S)Nc3ccc(F)cc3)cc2[nH]1 | 1.8 | 9.3 | -2.1 | -2.4 | -16.0 | 89.9*
Cc1ccc(NC(=O)CSc2nncs2)cc1Cl | 0.1 | x | x | 1.5 | -8.1 | 98.9*
CCOC(=O)Cc1nn2c(=O)cc(C)nc2s1 | 11.0 | -7.6 | 2.8 | 2.6 | -1.2 | 93.2*
COc1cc(NC(=O)c2csc(-c3ccncc3)n2)cc(C(=O)Nc2cccc(C(F)(F)F)c2)c1 | 1.7 | x | -0.4 | 2.2 | -4.7 | 3.4
O=C(Cn1nnc(-c2ccccc2F)n1)OCC(=O)c1ccccc1 | -2.5 | 4.8 | 20.4 | 9.5 | -4.6 | 93.3*
COc1ccc(-c2cnnc(N/N=C/c3ccc(O)c(O)c3)n2)cc1 | 7.1 | 47.5* | 14.1 | 0.4 | -2.7 | x
SMILES | IDE inh | M18AAP inhibitor | PolyA inh | IDE cell activ | CaV13 FRET inh | ALR inh
Cc1ccc(NC(C(=O)c2ccccc2)c2ccccc2)cc1 (stereo unspecified) | x | x | x | 0.7 | -4.9 | x
CC(=O)Nc1ccc(S(=O)(=O)NCCC(=O)NCCOc2ccccc2)cc1 | -2.9 | x | x | 6.0 | -2.0 | x
COc1ccc(-c2csc(Nc3ccc(S(=O)(=O)Nc4cc(C)on4)cc3)n2)cc1 | -0.5 | 14.1 | -4.1 | 6.3 | -1.4 | 98.1*
COC(=O)[C@H](NC(=O)c1cc([C@@H](NC(=O)OC(C)(C)C)C(C)C)sc1N)C(C)C | x | x | x | x | -9.8 | x
CCn1cnc2scc(-c3ccc(OC)cc3)c2c1=O | -0.2 | 3.4 | 0.5 | -0.1 | -4.7 | 1.3
O=C(c1cc(C(=O)c2ccco2)cc(C(=O)c2ccco2)c1)c1ccco1 | 4.0 | -12.5 | 18.6 | -0.9 | -15.0 | 96.8*
Cc1ccccc1-c1nc(CS(=O)(=O)CC(=O)NCCCN2CCN(C)CC2)c(C)o1 | 8.4 | 1.2 | 2.8 | 4.5 | -7.7 | -4.4
Cc1cc(C)cc(N(CCC#N)C(=O)COC(=O)C2CCN(c3ccc(C(F)(F)F)cn3)CC2)c1 | -9.3 | x | -7.7 | -3.0 | x | -4.0
COc1ccc(C2(C(=O)N3CCOCC3)CCOCC2)cc1OC | 4.7 | -4.5 | 10.1 | -1.1 | x | -6.9
Cc1cccc(C(=O)N/N=C/c2coc3ccccc3c2=O)c1 | -1.1 | 1.4 | -3.3 | 3.1 | -11.6 | 88.6*
CCOC(=O)CNC(=S)N(CCCN1CCCCCC1)Cc1cccs1 | -2.0 | -5.6 | 11.9 | 0.2 | 1.6 | 0.7
COc1ccc(C(C)C)cc1S(=O)(=O)N1CCC(C(=O)NCC2CCCO2)CC1 (stereo unspecified) | -3.9 | -2.3 | 0.8 | 3.1 | x | -3.0
Cc1ccc(NC2c3ncccc3C(=O)N2Cc2cccs2)cc1 (stereo unspecified) | 4.4 | 17.0 | 0.7 | 1.1 | -3.4 | x
c1ccc(-c2noc(CC3CCCCC3)n2)nc1 | 1.1 | 3.0 | -10.2 | -1.2 | -2.1 | 3.1
CC(=O)N1CCN(S(=O)(=O)c2ccc(C)cc2)C1C (stereo unspecified) | 1.9 | x | 9.5 | 2.1 | -4.5 | -9.4
O=C(Nc1cccc(Cl)c1)NC1CCN(C2CCCCC2)C1 (stereo unspecified) | 5.4 | 4.2 | 3.6 | -1.7 | -2.3 | -14.4
Cc1ccc(C(=O)Nc2ccccc2N2CCCC2)cc1S(=O)(=O)N1CCOCC1 | -3.9 | x | x | -0.3 | -2.9 | 98.3*
Cc1oc(-c2ccccc2Cl)nc1CS(=O)CC(=O)NCc1ccco1 (stereo unspecified) | 3.1 | 7.0 | -8.4 | 4.2 | -5.2 | 98.1*
S=c1[nH]c2ccc(Cl)cc2s1 | 1.6 | 12.6 | u | -6.6 | -18.8 | 98.5*
CCCOc1ccc(C(=O)NC(=S)NNC(=O)c2c(-c3ccccc3)noc2C)cc1 | 12.2 | -5.2 | 8.7 | -0.1 | -3.6 | 99.8*

Screening results: PubChem, several laboratories
